Assay outcomes as filed in PubChem BioAssay.
In the library only some 5.9% were active in any assay of this set; here they are far more common.
FXN GAA850 act: frataxin GAA850 promoter activation | HEK293 lucGAA850 FXN promoter luciferase reporter, 24 h; percent of 10 µM SAHA response | activation, % at 6 µM | hit rate 0.56% among 360,000 | AID 540364;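 active = activation above the average of all compounds screened plus 3 SD, cutoff fixed separately per campaign, cut at about 7.5% in these data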;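 note: 0% = DMSO wells and 100% = 10 µM SAHA wells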
HSF-1 act: increases HSF-1 driven luciferase reporter signal; NIH3T3-HGL HSF-1 luciferase reporter, MG132, 8 h; 100% = twice DMSO control signal; activation, % at 9 µM; hit rate 1.7% among 300,000; AID 504408;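 active = mean replicate activation of at least 50% with a set share of replicates each reaching 50%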;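 note: 0% = median of the neutral control wells and 100% = twice that signal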
AHR activator: activates the human aryl hydrocarbon receptor. activation, % at 5 µM. P35869. hit rate 2.5% among 320,000. AHR-responsive luciferase reporter cells, luminescence. AID 2796; in the data active = activation above about 47%;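 note: 0% = vehicle wells and 100% = reference agonist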
HSP90 refold inh: inhibitors of HSP90 luciferase refolding in rabbit reticulocyte lysate; AID 1789; luciferase refolding luminescence, 3 h; inhibition, % at 5.6 µM; hit rate 0.91% among 290,000;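 active = inhibition above the screen-wide mean plus 3 SD, computed separately per campaign, cut at about 16% in these data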;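 note: 0% = DMSO wells and 100% = 60 µM geldanamycin wells; inhibitors lower the luminescence because luciferase stays unfolded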
HSF1 inh: HSF1 inhibition. NIH3T3-HGL HSE-luciferase, MG132-induced, luminescence 8 h; active compounds read low. activity change, negative = inhibition, % at 7.5 µM (by protocol). hit rate 0.77% among 300,000. AID 2098;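 active = more than half of replicate wells show activity change below -50%, luminescence cut by over half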;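 note: luciferase reports HSF-1 transcriptional activity via heat shock element; 0% = median of DMSO wells and -100% = zero luminescence signal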
NR0B1 inh: inhibits human nuclear receptor DAX1; P51843; HEK293 Gal4-DAX1 luciferase reporter, luminescence; inhibition, % at 6.75 µM; hit rate 0.99% among 340,000; AID 504766;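 active = inhibition above the mean over all tested compounds plus 3 SD, cut at about 4.2% in these data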;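 note: 0% = DAX1-transfected cells with DMSO and 100% = empty-vector control cells with DMSO; inhibition shows as a rise in luminescence from relieved DAX1 repression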
Target sequence (P51843 207-470 limits assumed): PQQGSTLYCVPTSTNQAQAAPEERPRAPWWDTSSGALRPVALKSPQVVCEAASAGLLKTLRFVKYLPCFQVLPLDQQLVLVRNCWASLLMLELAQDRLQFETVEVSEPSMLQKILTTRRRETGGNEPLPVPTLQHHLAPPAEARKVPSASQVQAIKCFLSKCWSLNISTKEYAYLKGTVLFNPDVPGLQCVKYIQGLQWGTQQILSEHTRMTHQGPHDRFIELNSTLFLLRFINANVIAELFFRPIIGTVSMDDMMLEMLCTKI
* hit, by the source's call; / = no result shown.

SMILES	FXN GAA850 act	HSF-1 act	AHR activator	HSP90 refold inh	HSF1 inh	NR0B1 inh
Cc1nnsc1S(=O)c1ccc(Br)cc1 (stereo not given)	-1.9	1.3	4.1	-1.4	0.4	-2.2
COC(=O)c1ccc2c(c1)N(C)CCS2	-1.0	4.4	-0.7	1.2	0.2	4.4*
COc1ccc([C@H]2CC(=O)C=C(c3ccc(CNC(=O)OC(C)(C)C)cc3)C2)cc1	2.2	/	1.7	/	/	-0.6
COc1ccc(N(C(=O)c2ccncc2)S(=O)(=O)c2cccc([N+](=O)[O-])c2)cc1	-2.0	39.2	-1.7	-5.3	6.7	1.6
Cn1cnc([N+](=O)[O-])c1S(=O)(=O)c1ccc(Cl)cc1	4.7	150.5*	/	2.9	127.3	-2.1
COc1ccc(NC(=O)c2oc3ccccc3c2NC(=O)c2ccco2)cc1	-4.2	7.6	69.2*	-0.6	0.4	-1.3
CC(/C=N/NC(=O)NC1CCCCC1)=C\c1ccccc1	2.9	17.3	6.2	1.6	11.5	-0.7
CN(C)c1ccc(NC(=O)c2cccc(C(=O)Nc3ccc(N(C)C)cc3)n2)cc1	3.1	/	68.0*	-2.9	/	-2.6
C=C(C)Cn1c2ccc(NC(=O)NCCc3cccs3)cc2c(=O)n1C	0.5	/	/	/	/	/
CCC1CCCCN1CCCNC(=O)C1CCC(CNS(=O)(=O)c2c(C)cc(C)cc2C)CC1 (stereo not given)	-1.3	-4.6	0.1	-1.5	-3.1	-1.6
O=C(CCCCCn1c(=S)[nH]c2cc3c(cc2c1=O)OCO3)N1CCN(C(=O)c2ccco2)CC1	2.1	-76.2	0.2	-1.3	-67.3*	-2.3
CCN(CC)CCCNC(=O)CC1Oc2ccc(C)cc2NC1=O (stereo not given)	1.5	2.0	1.3	-0.8	4.9	3.3
C=CCn1c(N)cc(=O)nc1SCC(=O)Nc1ccc(C(=O)OCC)cc1	0.4	19.1	0.7	-0.1	0.4	5.8*
C=C1/C(=C\C=C2/CCC[C@]3(C)[C@@H]([C@H](C)CCCC(C)(C)O)CC[C@@H]23)C[C@@H](O)C[C@@H]1O	/	-20.7	1.6	25.6*	-8.3	/
CN1C[C@@H]2[C@@H]3C(=O)N(C)C(=O)[C@@H]3[C@](C)(C1=O)N2C(=O)c1ccc(Br)cc1	-1.1	/	/	/	/	0.0
O=c1cc(CSc2n[nH]c(=O)n2C2CC2)c2ccc(O)cc2o1	0.7	6.3	0.4	1.9	5.0	/
O=C(CCl)c1cc2c3c(c1)CC(=O)N3CCC2	8.6*	-5.1	1.2	-1.0	0.4	4.1
COc1ccc(NC(=O)Nc2cccnc2)cc1	0.8	-18.1	26.9	-1.6	-3.9	0.1
C=CCSc1nc2ccccc2c2nc(-c3ccccc3)nn12	2.4	5.5	29.1	0.8	1.8	4.7*
COc1ccc(N2C(=O)N(Cc3ccc(C)cc3)c3ccccc3S2(=O)=O)cc1	0.0	1.7	3.3	26.9*	1.8	-0.2
O=C(CCN1CCc2ccccc2CC1)c1ccc2c(c1)OCCO2	-2.2	82.2*	-3.1	1.4	55.1	0.3
CC(=O)c1cccc(N2C(=NC(=O)COc3ccccc3)SC3CS(=O)(=O)CC32)c1 (stereo not given)	2.5	-12.5	-1.3	1.7	-2.6	0.9
O=C(CSc1cccs1)Nc1ccc2ccccc2c1	1.8	56.6*	11.1	-1.1	28.6	1.2
Cc1cc(C(=O)NC2CCCN(Cc3ccc(Cl)cc3)C2)n(C)n1 (stereo not given)	2.3	-88.6	/	-3.4	-85.3*	-0.6
O=C(/C=C/c1cccc([N+](=O)[O-])c1)NCc1cccnc1	0.1	-4.2	63.3*	-0.3	4.6	-1.1
SMILES	FXN GAA850 act	HSF-1 act	AHR activator	HSP90 refold inh	HSF1 inh	NR0B1 inh
COc1cc(OC)cc(C(=O)Nc2ncn[nH]2)c1	0.2	/	10.8	/	/	1.0
O=C(O)c1ccc(/C=N/Nc2ncc(Cl)cc2Cl)cc1	1.3	-7.0	4.8	-0.9	-11.2	6.5*
COC(=O)COc1ccc(C(=O)Cn2c(NCCCO)nc3ccccc32)cc1	0.5	8.9	-1.6	/	-9.0	3.5
COC(=O)c1ccc(NC(=O)CSc2nnc(-c3ccccc3)n2C)cc1	-0.6	-75.3	2.5	-2.7	-67.2*	1.0
CC1CC/C(=C\c2ccc3c(c2)OCO3)C(=O)/C1=C/c1ccc2c(c1)OCO2 (stereo not given)	2.5	87.1*	32.2	4.7	40.4	-0.5
COc1cc(C)c(NC(=O)c2cccc(S(=O)(=O)N3CCCC3)c2)cc1OC	-1.9	/	4.1	/	/	0.2
CC1CCCCC1NC(=O)COCc1cc(-c2cccs2)on1 (stereo not given)	-0.5	2.4	2.7	-1.6	-0.8	0.4
CNC(=O)C[C@H]1C(=O)N(C2CCCCC2)C[C@@H]1CSC	-0.5	/	/	/	/	0.1
